CHO-K1 Ca PAM – M1 PAM counterscreen hit in parental CHO-K1 cells; ATP EC20, Fluo-8 calcium fluorescence; 0% at ATP EC20, 100% at ATP max; activation, % at 3 µM; 360,000 tested, 0.02% active; AID 602247;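 active = activation above the run cutoff, the mean activation of all test compounds plus 3 SD, cut at about 40% in these data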;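 note: peak over basal fluorescence ratio in a 140 s read after ATP addition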
TMEM16A act – activators or potentiators of mouse TMEM16A chloride channel; AID 623877; Q8BHY3; B-score at 10 µM; 340,000 tested, 0.3% active; HEK293 TMEM16A/YFP-H148Q/I152L, iodide quench fluorescence; stronger effect = lower value;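 active = fluorescence-ratio B-score plate-corrected deviation score at least 3 library SD below zero, with starting fluorescence score within 5 deviations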;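 note: channel opened by trigger with iodide after compound preincubation; score built on the fluorescence ratio of max minus min over baseline; more negative score means more quench and so TMEM16A activation or potentiation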
Target sequence (Q8BHY3 whole entry, looked up): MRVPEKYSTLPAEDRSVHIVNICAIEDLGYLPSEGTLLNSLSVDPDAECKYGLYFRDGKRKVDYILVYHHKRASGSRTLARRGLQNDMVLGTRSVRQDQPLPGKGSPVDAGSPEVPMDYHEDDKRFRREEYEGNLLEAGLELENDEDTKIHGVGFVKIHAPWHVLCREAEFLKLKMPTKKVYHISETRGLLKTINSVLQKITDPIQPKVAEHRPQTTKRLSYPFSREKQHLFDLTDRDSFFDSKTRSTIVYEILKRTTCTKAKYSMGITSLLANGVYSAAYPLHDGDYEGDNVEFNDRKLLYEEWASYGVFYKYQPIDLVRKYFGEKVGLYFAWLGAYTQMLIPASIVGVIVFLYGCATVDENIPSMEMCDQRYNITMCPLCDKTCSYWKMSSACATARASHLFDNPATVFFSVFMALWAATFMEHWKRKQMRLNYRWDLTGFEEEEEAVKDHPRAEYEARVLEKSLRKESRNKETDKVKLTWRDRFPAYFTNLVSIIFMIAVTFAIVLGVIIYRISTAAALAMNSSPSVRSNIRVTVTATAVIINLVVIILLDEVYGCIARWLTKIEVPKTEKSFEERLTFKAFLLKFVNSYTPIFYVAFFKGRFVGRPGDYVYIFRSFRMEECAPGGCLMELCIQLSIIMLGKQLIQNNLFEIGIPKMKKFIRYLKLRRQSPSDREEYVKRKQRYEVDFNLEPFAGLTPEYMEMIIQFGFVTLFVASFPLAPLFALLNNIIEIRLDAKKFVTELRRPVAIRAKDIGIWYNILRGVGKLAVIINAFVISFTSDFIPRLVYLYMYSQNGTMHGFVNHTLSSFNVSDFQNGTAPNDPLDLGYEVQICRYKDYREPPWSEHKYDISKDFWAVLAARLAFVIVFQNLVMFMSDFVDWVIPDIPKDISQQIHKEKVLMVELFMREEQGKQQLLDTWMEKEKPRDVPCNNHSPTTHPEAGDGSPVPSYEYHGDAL
NTR1 agonist – activates human neurotensin receptor 1; NTR1-U2OS beta-arrestin-GFP spot imaging, agonist mode; 330,000 tested, 0.17% active; activation, % at 20 µM;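 active = activation at or above 40% of the spot to cytoplasm intensity ratio, with at least 20 cells analyzed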
ANO1 block – inhibitors of mouse TMEM16A calcium-activated chloride channel. Q8BHY3. HEK293 TMEM16A/YFP iodide influx fluorescence, ionomycin. normalized B-score (activity score, 25-100; higher = stronger inhibition) at 10 µM. 310,000 tested, 1.2% active. AID 588511;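 active = ratio plate-corrected score three or more library SD toward inhibition, starting fluorescence score within five deviations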;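 note: score derived from kinetic fluorescence span divided by baseline fluorescence per well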
CHO-K1 Ca antag – nonselective inhibitor or artifact in parental CHO-K1 cells | ATP-induced calcium, Fluo-8 fluorescence | inhibition, % at 3 µM | 360,000 tested, 0.6% active;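 active = inhibition above a per-plate cutoff, the plate's mean sample inhibition plus 3 SD, cut at about 24% in these data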
CHO-K1 Ca ag – nonselective activator or artifact in parental CHO-K1 cells | Fluo-8 calcium fluorescence; scaled to maximal ATP response, vehicle zero | activation, % at 3 µM | 360,000 tested, 0.48% active | AID 602248; in the data active = activation above about 15%;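 note: untransfected CHO-K1 host cells lacking M1 receptor as counterscreen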
TMEM16A reconf – reconfirmed blocker of mouse TMEM16A calcium-activated chloride channel; shares compounds with ANO1 block; HEK293 TMEM16A/YFP-H148Q, iodide quench fluorescence; ionomycin added to raise cell calcium; inhibition, % at 10 µM; 2,300 tested, 39% active; AID 652189;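 active = mean duplicate percent inhibition, scaled so buffer wells are 0 and the reference blocker 100, over three buffer SD above buffer mean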
TMEM16A Ca cntr – alters calcium mobilization in TMEM16A HEK293 cells, counter-screen. shares compounds with ANO1 block. 2,300 tested, 2% active. calcium response (% of ionomycin), % at 10 µM. AID 652231. TMEM16A/YFP HEK293, Fluo4 calcium mobilization;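 active = duplicate-averaged calcium signal over 20% of the ionomycin maximum, relative to buffer baseline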;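 note: each well's signal is peak minus trough fluorescence divided by its pre-addition baseline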
YFP-HEK293 quench – counter-screen for TMEM16A inhibitors: effect in parental YFP-HEK293 cells; shares compounds with ANO1 block; iodide YFP quench, ionomycin; YFP ratio F(max-min)/F0 at 10 µM; 2,300 tested, under 10 active; AID 652233;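 active = yellow fluorescent protein signal ratio exceeding the buffer control mean by over 5 SD of those controls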;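 note: ratio is mean of duplicate wells from kinetic YFP trace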
ClC-1 rat inh – selectivity of TMEM16A inhibitors: inhibition of rat ClC-1 chloride channel. ratio percent, % at 10 µM. CHO ClC-1-YFP, iodide influx fluorescence quench; iodide control reads 0, buffer control 100. 2,300 tested, under 10 active. shares compounds with ANO1 block;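 active = duplicate-mean ratio percent above the mean of iodide-only control wells, which defines zero, plus 5 of their SD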;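 note: higher percent means stronger block of ClC-1 iodide influx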
Each line names hits and unclear results; the compound was inactive in the other large screens (follow-up assays come after a bar, where shown). An excerpt weighted towards active compounds, which were near 2.2% of everything screened.

Cc1ccc(NC(=O)CNc2cccc(S(=O)(=O)N3CCCCC3)c2)cc1F	ANO1 block 25 | TMEM16A reconf inactive | TMEM16A Ca cntr inactive | YFP-HEK293 quench inactive | ClC-1 rat inh inactive
CC1=CC(C)(C)N(S(=O)(=O)c2ccc(F)cc2)c2ccccc21	ANO1 block 25 | TMEM16A reconf inactive | TMEM16A Ca cntr inactive | YFP-HEK293 quench inactive | ClC-1 rat inh inactive
CC1(C(=O)Nc2ccc3c(c2)OCO3)CCN1C(=O)CCc1ccc(Cl)cc1Cl (stereo not given)	none (no result: TMEM16A act, NTR1 agonist, ANO1 block)
CC1(C)Oc2ccc(/C=C/C(=O)N3CCOCC3)c(O)c2C(N2CCOCC2)C1O (stereo not given)	none (no result: CHO-K1 Ca PAM, TMEM16A act, CHO-K1 Ca antag, CHO-K1 Ca ag)
CC1CC(=Cc2ccc(N)cc2)C(=O)O1 (stereo not given)	none (no result: NTR1 agonist, ANO1 block)
O=C(CCNc1ccc(Br)cc1)c1cccc([N+](=O)[O-])c1	none
CC(=O)ON1C(C)(C)Cc2noc(N)c2C1(C)C	none
Cc1c(Cl)cccc1NC(=S)NNc1ncc(C(F)(F)F)cc1Cl	ANO1 block 25 | TMEM16A reconf 40.0% | TMEM16A Ca cntr inactive | YFP-HEK293 quench inactive | ClC-1 rat inh inactive
CC(=O)NC(c1cccc(F)c1)c1nc(-c2cnc3ccccc3c2)cs1 (stereo not given)	none (no result: TMEM16A act, NTR1 agonist, ANO1 block)
CC1=C(C(=O)N2CCCCCC2)CC(CC(=O)NCCCN(C)C)C(=O)N1Cc1ccccc1 (stereo not given)	none (no result: TMEM16A act, NTR1 agonist, ANO1 block)
CNC(=O)c1ccc(NC(=O)CC2SC(N3CCCC3)=NC2=O)cc1 (stereo not given)	none (no result: TMEM16A act, ANO1 block)
COc1ccccc1NC(=S)NCCc1ccc(S(N)(=O)=O)cc1	none
Cc1cc(C)c(S(=O)(=O)c2ccccc2C)c(SCC(C)C)n1	ANO1 block 100 | TMEM16A reconf inactive | TMEM16A Ca cntr inactive | YFP-HEK293 quench inactive | ClC-1 rat inh inactive
COc1cc2nc(SCc3ccc(C(F)(F)F)cc3)n(Cc3cccs3)c(=N)c2cc1OC	none
CC(C)(C)C1=Nn2c(nnc2-c2ccccn2)SC1	none | TMEM16A reconf inactive | TMEM16A Ca cntr inactive | YFP-HEK293 quench inactive | ClC-1 rat inh inactive
Cc1cc(C)nc(/N=C(\N)Nc2ccc(OCCC(C)C)cc2)n1	ANO1 block 100, CHO-K1 Ca antag 52.1, CHO-K1 Ca ag 32.8 | TMEM16A reconf 29.0% | TMEM16A Ca cntr 55.5% | YFP-HEK293 quench inactive | ClC-1 rat inh inactive
N#Cc1ccsc1NC(=O)CSc1ncnc2ccccc12	ANO1 block 100 | TMEM16A reconf inactive | TMEM16A Ca cntr inactive | YFP-HEK293 quench inactive | ClC-1 rat inh inactive
Cc1ccc(F)cc1NC(=O)c1ccc(NS(=O)(=O)c2ccc(Br)s2)cc1	ANO1 block 25 | TMEM16A reconf inactive | TMEM16A Ca cntr inactive | YFP-HEK293 quench inactive | ClC-1 rat inh inactive
Cc1ccsc1/C=c1\sc2ncnn2c1=O	none
O=C1Nc2cccc3c2N(CCC3)C2=C1CCC2	none (no result: TMEM16A act, NTR1 agonist, ANO1 block)
Nc1cc(S(=O)(=O)Nc2ccc(Cl)cc2)ccc1N1CCOCC1	ANO1 block 25 | TMEM16A reconf inactive | TMEM16A Ca cntr inactive | YFP-HEK293 quench inactive | ClC-1 rat inh inactive
COC(=O)c1ccc(-n2c(C)cc(C(=O)CSc3ccc(NC(C)=O)cc3)c2C)cc1	ANO1 block 25 | TMEM16A reconf 24% | TMEM16A Ca cntr inactive | YFP-HEK293 quench inactive | ClC-1 rat inh inactive
N#CC(C#N)c1ccnc2ccccc12	none (no result: TMEM16A act, NTR1 agonist, ANO1 block)
CC1Sc2ccc(S(=O)(=O)CCC(=O)NCc3ccc(Cl)cc3)cc2NC1=O (stereo not given)	ANO1 block 25 | TMEM16A reconf inactive | TMEM16A Ca cntr inactive | YFP-HEK293 quench inactive | ClC-1 rat inh inactive
COc1ccc(CCNc2oc(COc3ccc(Br)cc3)nc2C#N)cc1OC	ANO1 block 100 | TMEM16A reconf inactive | TMEM16A Ca cntr inactive | YFP-HEK293 quench inactive | ClC-1 rat inh inactive
CC(C)(C)OC(=O)N1CCCN(C(c2ccnc3ccccc23)c2nnnn2-c2ccc3c(c2)OCCO3)CC1 (stereo not given)	none (no result: TMEM16A act, NTR1 agonist, ANO1 block)
COc1ccccc1OCc1ccc(C(=O)Nc2ccncc2)o1	ANO1 block 100 | TMEM16A reconf 34% | TMEM16A Ca cntr inactive | YFP-HEK293 quench inactive | ClC-1 rat inh inactive
Nc1[nH]c2cc([N+](=O)[O-])ccc2c1-c1ccccn1	none | TMEM16A reconf 21% | TMEM16A Ca cntr inactive | YFP-HEK293 quench inactive | ClC-1 rat inh inactive
O=C(CN1C(=O)/C(=C\c2ccco2)SC1=S)Nc1ccc(O)cc1C(=O)O	none
Cc1ccc(S(=O)(=O)NCc2ccccc2)cc1C(=O)NCCc1ccc(S(N)(=O)=O)cc1	none (no result: ANO1 block)
Cc1ccc(Cl)cc1N1CCN(C(=O)c2cc3c(=O)n(C)c4ccccc4c3n2C)CC1	ANO1 block 100 | TMEM16A reconf 29% | TMEM16A Ca cntr inactive | YFP-HEK293 quench inactive | ClC-1 rat inh inactive
COc1ccc(N=C2SC(CC(=O)Nc3ccccc3)C(=O)N2CCc2ccccn2)cc1 (stereo not given)	none
O=C(CCNS(=O)(=O)c1ccc(OC(F)(F)F)cc1)N1CCN(C/C=C/c2ccccc2)CC1	ANO1 block 25 | TMEM16A reconf inactive | TMEM16A Ca cntr inactive | YFP-HEK293 quench inactive | ClC-1 rat inh inactive
CCCCn1c(SCC(=O)c2ccc(O)cc2O)nc2cc(S(N)(=O)=O)ccc21	none
CCOC(=O)N1CCC(NC(=O)C2CCCN(Cc3nc(-c4cccc(C)c4)oc3C)C2)CC1 (stereo not given)	ANO1 block 25 | TMEM16A reconf inactive | TMEM16A Ca cntr inactive | YFP-HEK293 quench inactive | ClC-1 rat inh inactive
Cc1csc2c(N3CCN(C(=O)Nc4ccc(Cl)c(Cl)c4)CC3)ncnc12	ANO1 block 25 | TMEM16A reconf 29% | TMEM16A Ca cntr inactive | YFP-HEK293 quench inactive | ClC-1 rat inh inactive
Cc1cccc(N2CCN(C(=O)CCC(=O)N3CC(C)Oc4ccccc43)CC2)c1C (stereo not given)	ANO1 block 25 | TMEM16A reconf inactive | TMEM16A Ca cntr inactive | YFP-HEK293 quench inactive | ClC-1 rat inh inactive
N#Cc1nc(-c2ccccc2)oc1NCc1ccco1	none
C[C@@H]1Cc2[nH][nH]c(=O)c2[C@H](C)O1	none (no result: TMEM16A act, NTR1 agonist, ANO1 block)
